# Measured values reported in PubChem BioAssay AID463173 (ICCB-Longwood Screening Facility, Harvard Medical School, 2010).
# In all, about 52,000 compounds went through this assay and about 4,300 (8.3%) were called active. Shown is part of a subset that was picked to be rich in actives. A number with no mark means an inactive call. Cut-off read from the data, not from the text of the source: active = survival mostly below about 52% (no sharp cut-off); inactive = mostly above about 56%.
# Tested on: DeltatarO mutant
# Assay: growth inhibition of S. aureus wild type versus tarO mutant, primary screen, teichoic acid synthesis inhibitors, RN4220, OD600 (AID 463173)
# Conditions: OD600, 18 h, hits give low values, screened at 18.75 µg/mL (by protocol)
row,SMILES,survival
1,Cc1c(C(=O)NCCN(C)C)oc2c1-c1nn(Cc3ccccc3Cl)cc1CC2,110%
2,O=C(CSc1cn(CCNC(=O)c2c(F)cccc2F)c2ccccc12)Nc1ccccc1F,55%
3,COc1cc(NC(=O)Cc2noc3ccccc23)cc(OC)c1OC,57%
4,CC(=O)O/N=C1/CC(C)(C)Cc2onc(C)c21,76%
5,Cc1ccc(NC(=O)Cc2coc3ccc(C(C)C)cc23)c(C)c1,88%
6,O=C1c2[nH]nc(-c3ccccc3O)c2C(c2ccc(Cl)cc2)N1CCc1ccccc1 (stereo unspecified),4% (active)
7,CN(C)c1ccc(/C=N/NC(=O)c2ccccc2)cc1,95%
8,COc1ccc(-c2nc3ccccc3o2)cc1NC(=O)C(C)(C)Oc1ccc(Br)cc1,4% (active)
9,CC(C)(C)c1ccc(CSc2n[nH]c(=O)[nH]c2=O)cc1,98%
10,Cc1cc2cc(CN(CC3COCCO3)S(=O)(=O)c3ccc(F)cc3)c(=O)[nH]c2cc1C (stereo unspecified),103%
11,CCc1ccc(-c2[nH]c3c(c2-c2sc(C)c(C(=O)OC)c2O)c(=O)n(C)c(=O)n3C)cc1,51%
12,Cc1nnc(SCc2ccccc2Cl)c2cc3occc3n12,74%
13,CCOc1cccc2cc(-c3cn4c(n3)sc3cc(C)ccc34)c(=O)oc12,-4% (active)
14,O=C(Nc1sc2c(c1C(=O)NCc1ccco1)CCCC2)c1cc(=O)c2cc(Cl)ccc2o1,38% (active)
15,COc1ccc(OCC(=O)Nc2cccc(-c3nc4ccccc4s3)c2C)cc1,106%
16,CCOC(=O)c1c(C)[nH]c(C)c1S(=O)(=O)NCC(=O)Nc1cc(Cl)ccc1OC,-4% (active)
17,CCCOc1ccc(C(=O)N(Cc2ccc(Cl)cc2)Cc2ccco2)cc1,50%
18,CC1CN(C(=O)NCc2ccccc2)c2cc(Cl)ccc2O1 (stereo unspecified),49%
19,CCSc1nc2sc3c(c2c(=O)n1-c1ccc(C)cc1)CCCC3,0% (active)
20,NS(=O)(=O)c1ccc(NC(=O)CCn2c(=O)oc3ccccc32)cc1,73%
21,Cc1cccc(C)c1-n1ncc(C(=O)NCCCN2CCC(C)CC2)c1C1CCN(C(=O)OC(C)(C)C)CC1,91%
22,Cc1ccc2nc(-c3ccccc3O)c(Nc3ccccc3C)n2c1,92%
23,CSc1ccc(CCNC(=O)CCc2c(C)nc3c(c(C)nn3-c3ccc(C)c(C)c3)c2C)cc1,91%

row,SMILES,survival
1,Cc1c(C(=O)OCCOc2ccccc2)[nH]c2c1C(=O)CC(c1ccccc1Cl)C2 (stereo unspecified),80%
2,Cc1cccc2cc(CN(Cc3ccco3)C(=O)N3CCOCC3)c(Cl)nc12,85%
3,O=C(COc1ccc(F)cc1)Nc1ccc(Cl)c(-c2nc3ccccc3[nH]2)c1,26% (active)
4,Cc1cc(C)c2c(c1)c(C)cc1nnc(SCC(=O)c3ccc(F)cc3)n12,63%
5,O=C(CSc1nnc2c(n1)[nH]c1ccccc12)Nc1ccccc1,89%
6,Cc1cccc(CN2C(=O)c3ccccc3S(=O)(=O)c3ccc(C(=O)OCC4CCCO4)cc32)c1 (stereo unspecified),90%
7,Cc1ccc(NC(=O)CSc2nc(C3CCCC3)nc3c2c(=O)n(C)c(=O)n3C)c(C)c1,73%
8,CCOC(=O)c1c(NC(=O)/C=C/c2ccc(C)cc2)sc2c1CCCC2,22% (active)
9,Cc1c(C(=O)N2CCCCCC2)c(S(=O)(=O)NCc2ccccc2)c(C)n1C,77%
10,Cc1ccccc1Cn1cnc2nc3c(cc2c1=O)CC(C)CC3 (stereo unspecified),8% (active)
11,CCOC(=O)c1c(NC(=O)CCCOc2ccc(Cl)cc2)sc2c1CCC2,17% (active)
12,O=c1c(=O)n(Cc2c(F)cccc2Cl)ccn1Cc1ccccc1,82%
13,Cn1c(=O)c2c(-c3ccc(Br)cc3)n(CCc3ccccc3)cc2n(C)c1=O,89%
14,Cc1oc(-c2ccc(Cl)cc2)nc1CN1CCCC(C(=O)NCc2ccccc2)C1 (stereo unspecified),93%
15,CC(C)=CCc1c(O)cc(O)c2c1OC(c1ccccc1)CC2=O (stereo unspecified),1% (active)
16,C=CCn1c(SCc2cccnc2)nnc1-c1ccncc1,88%
17,Cc1ccc(-c2nc(CNC(=O)Nc3ccccc3)c(C)o2)cc1,71%
18,CCn1c(CNC(=O)c2ccccc2)n[nH]c1=S,86%
19,COC(=O)c1ccccc1NC(=O)c1ccc(COc2cc(C)cc(C)c2)o1,40%
20,CCOc1ccc(NC(=O)Cn2cc(C(=O)c3ccco3)c3ccccc32)cc1,63%
21,CC(C)c1ccc(NC(=O)C2CCN(S(=O)(=O)c3ccc(Br)s3)CC2)cc1,73%
22,O=C(Nc1cccc(-c2nc3ccccc3o2)c1)c1ccc(-c2ccc(Br)cc2)o1,39% (active)
23,Cc1cc(NC(=O)C2CCN(S(=O)(=O)c3ccc(Br)s3)CC2)ccc1Br,79%

row,SMILES,survival
1,COc1ccc(OC)c(NS(=O)(=O)c2ccc(-n3cccn3)cc2)c1,95%
2,Cc1ccc(NC(=O)c2oc3ccc(S(=O)(=O)N4CCCCC4)cc3c2C)c(C)c1,79%
3,CCC1CCCCN1C(=O)CSc1nnc(-c2ccc(OC)c(OC)c2)o1 (stereo unspecified),71%
4,Cc1ccccc1OC(=O)c1cc(-c2ccc3c(c2)OCCO3)on1,-1% (active)
5,Cc1cc(F)ccc1NC(=O)Cn1nc(N2CCN(c3ccccc3)CC2)ccc1=O,80%
6,Cc1ccc(S(=O)(=O)Nc2nc3n(n2)C(c2ccccc2Cl)C=C(c2ccccc2)N3)cc1 (stereo unspecified),37% (active)
7,Cc1ccc(C2C=C(c3ccc(F)cc3)Nc3nc(CCCO)nn32)cc1 (stereo unspecified),53%
8,CCc1ccc2occ(CC(=O)Nc3ccc(C)c(C)c3)c2c1,102%
9,COc1ccc(NC(=O)NCCc2c(C)nn(C)c2C)c(OC)c1,90%
10,CCNC(=O)Cc1ccc(NC(=O)N2CCCCc3ccccc32)cc1,74%
11,Cc1ccc(CSc2nc3ccncc3n2Cc2nc(-c3ccc(Cl)cc3)oc2C)cc1,63%
12,Cc1cccc(NS(=O)(=O)c2ccc3nc(-c4ccccc4)[nH]c3c2)c1C,109%
13,Cc1ccccc1CNCCSc1nnnn1C,84%
14,Cc1cc(C)c2nc(N(Cc3cccnc3)C(=O)Cc3ccccc3)sc2c1,79%
15,Cc1ccc(CNC(=O)C2CCCN(Cc3nc(-c4cccc(C)c4)oc3C)C2)cc1 (stereo unspecified),41%
16,CN(C)S(=O)(=O)Nc1ccc(-c2cn3ccsc3n2)cc1,55%
17,CCOc1ccc(CN2C(=O)C(=O)c3cccc(C)c32)cc1OC,118%
18,CCOC(=O)c1c(NC(=O)c2cc(Cl)ccc2Cl)sc2c1CCCC2,72%
19,O=C(NCc1ccc(Cl)cc1)c1cc(S(=O)(=O)N2CCCCC2)c[nH]1,103%
20,CCOc1ccc(OCC)c(NC(=O)c2cc(-c3cccs3)nc3ccccc23)c1,85%
21,Cc1cc(C)c(S(=O)(=O)NCC(c2ccco2)S(=O)(=O)c2ccccc2)c(C)c1 (stereo unspecified),99%
22,Cc1cc(=O)c2c(ccc3ccccc32)[nH]1,91%
23,COc1ccc(-c2noc(CNC(=O)c3cc(OC)c(OC)c(OC)c3)n2)cc1,55%

row,SMILES,survival
1,Cc1ccc2nc(Cl)c3cc(C(=O)N4CCCCC4)sc3c2c1,-8% (active)
2,COC(=O)c1ccccc1NC(=O)CSc1nc2ccsc2c(=O)n1CCC(C)C,88%
3,CCOc1ccc(NC(=O)N2CC=C(c3c[nH]c4ccccc34)CC2)cc1,83%
4,COc1ccc(-c2noc(-c3ccc(NCC4CCCO4)c([N+](=O)[O-])c3)n2)cc1OC (stereo unspecified),54%
5,CCn1c(=O)c2cc(C(=O)N(C)c3cc(Cl)c(OC)cc3OC)sc2c2ccccc21,80%
6,CC(C)c1ccc(NC(=O)CCNS(=O)(=O)c2cccc3nsnc23)cc1,50%
7,CCn1c(=O)n(CC)c2cc(N3CCCCC3)c(NC(=O)Nc3cc(C)cc(C)c3)cc21,100%
8,Cn1nc(C(=O)N2CCN(c3ccccc3F)CC2)c2c1-c1ccccc1S(=O)(=O)C2,60%
9,Cc1cccc(N2CCN(C(=O)c3cc4c(=O)oc5ccccc5c4s3)CC2)c1C,66%
10,CC1CCCCN1C(=O)CSc1nnc2c3ccccc3n(CC(=O)O)c2n1 (stereo unspecified),97%
11,COc1ccc2oc(-c3ccc(C)c(NC(=O)c4sc5ccccc5c4Cl)c3)nc2c1,48% (active)
12,CCCn1c(=O)c2sccc2n2c(CCCC(=O)NCc3ccccc3)nnc12,83%
13,COC(=O)c1cc2sc(Cl)cc2n1Cc1c(C)cc(C)cc1C,98%
14,Cc1ccc(C)c(CN2C(=O)C(O)(c3c[nH]c4ccccc34)c3ccccc32)c1 (stereo unspecified),142%
15,CCOC(=O)c1ccc(N2C(=O)c3n[nH]c(-c4ccco4)c3C2c2ccc(F)cc2)cc1 (stereo unspecified),22% (active)
16,COc1ccc(N2CCN(C(=O)Nc3ccccc3Cl)CC2)cc1,167%
17,CCc1ccccc1NC(=O)CCn1cccn1,135%
18,N#C/C(=C/c1cccs1)C(N)=S,99%
19,COc1ccc(-n2ccnc(NCc3ccccc3Cl)c2=O)cc1OC,81%
20,CCOC(=O)Cc1cc(=O)[nH]c(/N=C(\N)Nc2ccc3ccccc3c2)n1,98%
21,CC1=C(C(=O)Nc2cccc(C(F)(F)F)c2)C2(CCCCC2)OC1=O,95%
22,O=C(NCCc1csc(-c2cccc(F)c2)n1)c1ccco1,94%
